Values without a mark were called inactive. Inconclusive results are not listed. Active and inactive are the calls of the source. Unless noted, calls follow the shape of the full dose curve.

The nature of experiment [1]: Nuclear factor erythroid 2-related factor 2/antioxidant responsive element (Nrf2/ARE) small molecule agonists: luciferase reporter gene qHTS assay in human keratinocytes (AID 1919969). Also: nearly all actives have a fitted effect of over 35% in size. Also: potency is read from the fitted curve at half-maximal effect.
Experiment [2] addresses Gonadotropin-releasing hormone receptor (Homo sapiens) (UniProt P30968). Put plainly: Human gonadotropin-releasing hormone receptor (GnRHR) small molecule agonists, calcium flux assay in GnRHR-HEK293 cells (AID 1920063). Also: nearly all actives have a fitted effect of over 35% in size. Put shortly: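 HEK293 cells stably expressing human GnRHR were plated 18 h at 37 °C, loaded with calcium dye 1 h at 37 °C, then given compound in agonist mode; fluorescence (Ex/Em 480/540) read kinetically for 3 min at 1 s intervals.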

The target in experiment [3] is KiSS-1 receptor (Homo sapiens) (UniProt Q969F8). The experiment is described as follows: Human kisspeptin (KISS1R) small molecule agonists, calcium flux assay in KISS1R-HEK293 cells (AID 1920064; active = well fitted activation curve with a large enough effect in the repeat runs). A digest of the protocol:
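HEK293 cells stably expressing human KISS1R were plated 18 h at 37 °C, loaded with calcium dye for 1 h at 37 °C, then given compound by pin tool. Fluorescence (Ex/Em 480/540) was read kinetically for 3 min.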

A short description of experiment [4]: G protein-coupled receptor (GPCR) small molecule agonists, calcium flux assay: HEK293 wild type cell line counter screen (AID 1920065). Put shortly:
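Cells were plated and cultured 18 h at 37 C/5% CO2, then loaded with calcium dye for 1 h at 37 C. Compounds in DMSO were pin-transferred in agonist mode, and fluorescence (Ex/Em 480/540) was read kinetically for 3 min at 1 s intervals.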

The nature of experiment [5]: p53 small molecule agonists, cell-based qHTS assay with human liver microsomes (AID 1963577).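 Also: p53 response element beta-lactamase reporter cells with liver microsomes plus NADPH.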 A digest of the protocol:
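With metabolic activation: human liver microsomes (0.5 mg/mL final) plus NADPH (0.5 mg/mL final) added alongside compounds to p53RE-bla cells; 16 h 37 C exposure; beta-lactamase read by LiveBLAzer fluorescence.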

The nature of experiment [6]: p53 small molecule agonists, cell-based qHTS assay with rat liver microsomes (AID 1963578). A digest of the protocol:
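Metabolic activation by rat liver microsomes and NADPH, each 0.5 mg/mL final, added right after compounds to p53RE-bla reporter cells (4,000/well, plated 5 h earlier). 16 h at 37 C, then LiveBLAzer substrate for 2 h at room temperature in the dark; fluorescence read-out.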

A short description of experiment [7]: p53 small molecule agonists, cell-based qHTS assay with human liver microsomes: qHTS cell viability counter screen (AID 1963579). Also: nearly all actives have a fitted effect of over 45% in size. Put shortly: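 Metabolic activation used human liver microsomes and NADPH, both 0.5 mg/mL final, over 16 hours at 37 C on p53RE-bla cells (4,000/well). Cytotoxicity measured by CellTiter-Glo luminescence, 30 min at room temperature.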

The nature of experiment [8]: p53 small molecule agonists, cell-based qHTS assay with rat liver microsomes: qHTS cell viability counter screen (AID 1963580). Also: nearly all actives have a fitted effect of over 45% in size. Put shortly: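 Viability is assessed in parallel with the p53 reporter read: HCT-116 p53RE-bla cells receive compounds plus rat microsomes and NADPH (0.5 mg/mL final apiece), incubate 16 h at 37 C, and then CellTiter-Glo luminescence is recorded.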

Experiment [9] in a line: p53 small molecule agonists, cell-based qHTS assay: qHTS cell viability counter screen (AID 1963581). Also: nearly all actives have a fitted effect of over 45% in size. Put shortly:
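p53RE-bla HCT-116 cells were exposed to compounds for 16 h at 37 C; after the beta-lactamase FRET read in the same wells, CellTiter-Glo was added and luminescence (intracellular ATP) read after 30 min at room temperature.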

Experiment [10] can be described thus: p53 small molecule agonists, cell-based qHTS assay (AID 1963582; active = well fitted activation curve with a large enough effect in the signal ratio in the repeat runs, not every such curve was filed as active; the % refers to the signal ratio). Put shortly: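 p53RE-bla beta-lactamase reporter cells rested 5 h at 37 C/5% CO2, then received compounds in DMSO by pin transfer and were incubated 16 h at 37 C. LiveBLAzer B/G FRET substrate was loaded for 2 h at room temperature before fluorescence reading.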
The nature of experiment [11]: cAMP Responsive Elements (CRE) small molecule agonists, cell-based qHTS assay (AID 1963590). Put shortly: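 CRE-bla HEK 293T cells in DMEM with 10% dialyzed FBS, NEAA, pyruvate and 25 mM HEPES were plated 18 h at 37 C/5% CO2, then exposed to compounds in DMSO for 3 h before LiveBLAzer B/G FRET substrate addition.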
A short description of experiment [12]: cAMP Responsive Elements (CRE) small molecule antagonists, cell-based qHTS assay (AID 1963591; active = well fitted inhibition curve with a large enough effect in the signal ratio in the repeat runs, not every such curve was filed as active; the % refers to the signal ratio). Put shortly:
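CRE-bla HEK293T cells were plated 18 h at 37 °C/5% CO2, pinned with compound in DMSO, then stimulated with NKH477 at 0.25 uM final for 3 h. LiveBLAzer B/G FRET substrate was added and plates incubated 2 h at room temperature.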

For experiment [13], the target named is Beta-2 adrenergic receptor (Homo sapiens) (UniProt P07550). The experiment is described as follows: Adrenergic beta2 receptor (ADRB2) small molecule agonists, cell-based qHTS assay (AID 1963593).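 Also: CHO cells stably overexpressing human ADRB2.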 A digest of the protocol:
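CHO cells stably over-expressing ADRB2 were plated overnight at 37C, then dosed with compounds plus a stimulation mix containing 100uM IBMX and 25uM Ro-20-1724 for 0.5hr at room temperature. cAMP was measured by HTRF competition, 1hr.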

In experiment [14] the target is 5-hydroxytryptamine receptor 2A (Homo sapiens) (UniProt P28223). Put plainly: 5-hydroxytryptamine receptor 2A (HTR2A) small molecule antagonists, cell-based qHTS assay (AID 1963586). Also: nearly all actives have a fitted effect of over 45% in size. A digest of the protocol: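 Antagonist-mode intracellular calcium assay: DOI (4 nM) added after 5 min compound pre-incubation at room temperature to dye-loaded HTR2A-CHO cells. Fluorescence followed for 3 min, sampled every second.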

Experiment [15] shares this target. Put plainly: 5-hydroxytryptamine receptor 2A (HTR2A) small molecule agonists, cell-based qHTS assay (AID 1963587). Also: nearly all actives have a fitted effect of over 30% in size. A digest of the protocol: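 CHO cells stably expressing human HTR2A, plated 18 h, loaded with calcium dye 1 h at 37 C. Agonist mode: compounds added and intracellular calcium fluorescence recorded kinetically for 2 min at 1 sec intervals.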
Experiment [16] concerns the target Muscarinic acetylcholine receptor M1 (Homo sapiens) (UniProt P11229). The experiment is described as follows: Cholinergic receptor muscarinic 1 (CHRM1) small molecule antagonists, cell-based qHTS assay (AID 1963588). Also: nearly all actives have a fitted effect of over 40% in size. Also: potency is read from the fitted curve at half-maximal effect. Put shortly: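 CHRM1-CHO calcium-flux assay, antagonist mode. Cells were seeded 18 h, dye-loaded 1 h at 37 C and given compound for 5 min at RT, then acetylcholine was added at 50nM. FDSS fluorescence was read 3 min; 15 concentrations, three runs.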

Experiment [17] shares this target. The experiment is described as follows: Cholinergic receptor muscarinic 1 (CHRM1) small molecule agonists, cell-based qHTS assay (AID 1963589). Also: nearly all actives have a fitted effect of over 35% in size. A digest of the protocol:
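CHO cells stably expressing human CHRM1, seeded 18 h at 37 C/5% CO2, dye-loaded 1 h at 37 C, then given compound in agonist mode; intracellular calcium fluorescence read kinetically at 1 s intervals. Fifteen concentrations, three independent runs.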

For experiment [18], the target named is Beta-2 adrenergic receptor (Homo sapiens) (UniProt P07550). The experiment is described as follows: Adrenergic beta2 receptor (ADRB2) small molecule antagonists, cell-based qHTS assay (AID 1963592). Also: series mostly up to about 92 µM; nearly all actives have a fitted effect of over 50% in size. A digest of the protocol:
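Cells (CHO, stable ADRB2 overexpression) incubated 18-20hr at 37C; compounds added from DMSO; agonist mix (1nM isoproterenol, 100uM IBMX, 25uM Ro-20-1724) added; 0.5hr RT; d2-cAMP and anti-cAMP-cryptate added; 1hr RT; 665/615 nm read.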

Experiment [19] concerns the target D(2) dopamine receptor (Homo sapiens) (UniProt P14416). Put plainly: Dopamine D2 receptor (DRD2) small molecule agonists, cell-based qHTS assay (AID 1963594). Also: nearly all actives have a fitted effect of over 35% in size. A digest of the protocol:
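HEK293 cells stably expressing human DRD2, pre-treated with PDE inhibitor Ro20-1724 (0.1 mM final) and compound 10 min at room temperature, then stimulated with NKH477 (200nM […]) for 30 min. cAMP read by HTRF (665/620 nm).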

Experiment [20] shares this target. Put plainly: Dopamine D2 receptor (DRD2) small molecule antagonists, cell-based qHTS assay (AID 1963595; active = well fitted inhibition curve with a large enough effect in the signal ratio in the repeat runs, with a control signal flat; the % refers to the signal ratio). Put shortly:
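Human DRD2 antagonist qHTS measuring cAMP by HTRF. The cells are exposed to compound for 10 min, then to NKH477 (200 nM) and quinpirole (12 nM) for 30 min at RT, with Ro20-1724 (0.1 mM) present throughout.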

Chain of KiSS-1 receptor (Homo sapiens) (Q969F8 whole entry, looked up): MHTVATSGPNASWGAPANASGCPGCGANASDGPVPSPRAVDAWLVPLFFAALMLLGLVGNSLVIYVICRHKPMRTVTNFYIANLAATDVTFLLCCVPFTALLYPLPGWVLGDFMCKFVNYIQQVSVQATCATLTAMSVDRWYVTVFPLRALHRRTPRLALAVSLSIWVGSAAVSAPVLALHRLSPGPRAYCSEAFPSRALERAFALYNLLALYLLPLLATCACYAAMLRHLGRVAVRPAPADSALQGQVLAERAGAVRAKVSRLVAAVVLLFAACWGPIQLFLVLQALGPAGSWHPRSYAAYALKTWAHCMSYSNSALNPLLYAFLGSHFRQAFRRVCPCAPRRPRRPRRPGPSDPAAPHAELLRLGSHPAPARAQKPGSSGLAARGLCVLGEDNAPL
Chain of Beta-2 adrenergic receptor (Homo sapiens) (P07550 whole entry, looked up): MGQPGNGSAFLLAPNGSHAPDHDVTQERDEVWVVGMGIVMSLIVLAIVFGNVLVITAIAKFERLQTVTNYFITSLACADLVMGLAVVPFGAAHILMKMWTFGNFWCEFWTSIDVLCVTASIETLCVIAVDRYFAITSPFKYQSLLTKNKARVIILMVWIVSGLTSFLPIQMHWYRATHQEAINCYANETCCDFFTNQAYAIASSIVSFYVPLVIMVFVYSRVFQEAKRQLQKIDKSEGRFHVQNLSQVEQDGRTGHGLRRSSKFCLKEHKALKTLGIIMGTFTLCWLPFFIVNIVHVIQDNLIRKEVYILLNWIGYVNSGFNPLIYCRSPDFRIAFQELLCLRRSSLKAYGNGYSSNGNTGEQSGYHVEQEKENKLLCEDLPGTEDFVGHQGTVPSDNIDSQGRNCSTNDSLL
Chain of Muscarinic acetylcholine receptor M1 (Homo sapiens) (P11229 whole entry, looked up): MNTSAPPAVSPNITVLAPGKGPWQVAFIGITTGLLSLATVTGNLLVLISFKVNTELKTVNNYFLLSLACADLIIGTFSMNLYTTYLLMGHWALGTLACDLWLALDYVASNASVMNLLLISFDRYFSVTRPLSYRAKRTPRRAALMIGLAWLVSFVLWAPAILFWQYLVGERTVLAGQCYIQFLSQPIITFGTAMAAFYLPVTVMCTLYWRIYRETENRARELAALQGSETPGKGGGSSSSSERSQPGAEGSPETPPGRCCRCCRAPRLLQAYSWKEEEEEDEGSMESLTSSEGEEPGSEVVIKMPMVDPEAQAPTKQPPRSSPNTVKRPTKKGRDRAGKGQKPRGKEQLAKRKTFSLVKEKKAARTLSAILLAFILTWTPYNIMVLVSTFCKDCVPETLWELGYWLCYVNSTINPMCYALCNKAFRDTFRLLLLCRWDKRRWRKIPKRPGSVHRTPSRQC
Chain of Gonadotropin-releasing hormone receptor (Homo sapiens) (P30968 whole entry, looked up): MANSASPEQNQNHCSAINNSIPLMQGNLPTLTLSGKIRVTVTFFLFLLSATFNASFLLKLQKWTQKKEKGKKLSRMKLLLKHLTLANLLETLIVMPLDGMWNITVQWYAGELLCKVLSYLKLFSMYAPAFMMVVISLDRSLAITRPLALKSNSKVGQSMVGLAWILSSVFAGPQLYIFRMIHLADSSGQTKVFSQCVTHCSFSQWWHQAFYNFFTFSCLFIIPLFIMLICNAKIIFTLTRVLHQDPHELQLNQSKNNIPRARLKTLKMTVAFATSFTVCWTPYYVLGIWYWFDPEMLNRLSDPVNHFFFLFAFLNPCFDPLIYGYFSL
Chain of D(2) dopamine receptor (Homo sapiens) (P14416 whole entry, looked up): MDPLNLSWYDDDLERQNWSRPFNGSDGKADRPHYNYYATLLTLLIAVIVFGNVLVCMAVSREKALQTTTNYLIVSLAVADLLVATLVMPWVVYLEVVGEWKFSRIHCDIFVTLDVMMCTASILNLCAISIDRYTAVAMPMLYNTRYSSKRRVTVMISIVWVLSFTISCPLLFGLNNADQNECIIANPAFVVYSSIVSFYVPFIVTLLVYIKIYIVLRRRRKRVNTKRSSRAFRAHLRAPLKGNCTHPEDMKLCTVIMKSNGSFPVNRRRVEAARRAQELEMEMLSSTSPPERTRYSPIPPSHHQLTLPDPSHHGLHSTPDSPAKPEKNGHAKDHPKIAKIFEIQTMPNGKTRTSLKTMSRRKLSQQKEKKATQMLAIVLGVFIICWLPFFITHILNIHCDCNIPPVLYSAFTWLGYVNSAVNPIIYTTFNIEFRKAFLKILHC
Chain of 5-hydroxytryptamine receptor 2A (Homo sapiens) (P28223 whole entry, looked up): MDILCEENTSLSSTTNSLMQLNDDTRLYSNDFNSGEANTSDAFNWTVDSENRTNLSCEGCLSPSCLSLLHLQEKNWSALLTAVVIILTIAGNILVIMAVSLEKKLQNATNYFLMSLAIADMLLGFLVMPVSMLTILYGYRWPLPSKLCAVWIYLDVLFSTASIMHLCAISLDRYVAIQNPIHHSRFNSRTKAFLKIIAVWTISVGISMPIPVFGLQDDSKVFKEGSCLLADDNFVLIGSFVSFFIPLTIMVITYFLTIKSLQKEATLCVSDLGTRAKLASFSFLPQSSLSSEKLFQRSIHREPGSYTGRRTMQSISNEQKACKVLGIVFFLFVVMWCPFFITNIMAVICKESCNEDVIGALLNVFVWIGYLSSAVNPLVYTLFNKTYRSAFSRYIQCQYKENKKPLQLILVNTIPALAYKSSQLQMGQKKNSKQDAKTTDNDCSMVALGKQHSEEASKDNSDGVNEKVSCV

For `C[C@@H]1C[C@H]2[C@@H]3CCC4=CC(=O)C=C[C@]4(C)[C@@]3(F)[C@@H](O)C[C@]2(C)[C@@]1(O)C(=O)COP(=O)(O)O`, the Potency result in [1], in experiment [2], in experiment [5], in experiment [6], in [7] and in [8] was “inactive” each time. For the same molecule, the Potency entry in experiment [9], in experiment [10], in experiment [11], in experiment [12] and in [13] was “inactive” in each case. The outcome in [3] and in [4] was inactive.

As for `COC(=O)C1=C(C)NC(C)=C(C(=O)OC(C)(C)CN(C)CCC(c2ccccc2)c2ccccc2)C1c1cccc([N+](=O)[O-])c1` (stereo unspecified), the Potency entry in experiment [1], in experiment [2], in [5], in experiment [6], in [7] and in [8] was “inactive” in each case. Moreover, the Potency entry in experiment [9], in [10], in experiment [14], in experiment [15], in experiment [17] and in [12] was “inactive” each time. Also, the Potency result in experiment [18], in experiment [19] and in experiment [20] was “inactive” in each case. Also, the result in experiment [3] and in experiment [4] was inactive. For the same molecule, the Potency in [16] is 6.5 µM (active).

For `CCC1C(=O)OCC1Cc1cncn1C` (stereo unspecified), the Potency entry in [1], in experiment [2], in [5], in experiment [6], in experiment [7] and in [8] was “inactive” throughout. For the same molecule, the Potency entry in experiment [9], in [10], in [14], in experiment [15], in experiment [11] and in experiment [12] was “inactive” in each case. Moreover, the Potency result in experiment [18], in experiment [13], in [19] and in experiment [20] was “inactive” throughout. For the same molecule, the outcome in [3] and in experiment [4] was inactive.

In the case of `CC(=O)C1C(=O)C=C(C)OC1=O` (stereo unspecified), the Potency result in [1], in experiment [2], in [5], in [6], in [7] and in experiment [8] was “inactive” throughout. Also, the Potency entry in [9], in [10], in experiment [14], in experiment [15], in [17] and in experiment [11] was “inactive” each time. In addition, the Potency entry in [12], in experiment [18], in [19] and in [20] was “inactive” throughout. The outcome in experiment [3] and in experiment [4] was inactive.

As for `ONc1ccccc1`, the Potency in experiment [1] was 60.5 µM (active). Moreover, the Potency entry in experiment [2], in experiment [5], in [6], in experiment [7], in experiment [8] and in experiment [9] was “inactive” in each case. Further, the Potency entry in experiment [10], in [14], in [16], in experiment [17], in [11] and in [12] was “inactive” each time. The Potency result in experiment [18], in [19] and in experiment [20] was “inactive” each time. The outcome in [3] and in experiment [4] was inactive.

As for `COc1ccc(OC(=O)N(CC(=O)O)Cc2ccc(OCCc3nc(-c4ccccc4)oc3C)cc2)cc1`, the Potency result in experiment [1], in [2], in [5], in [6], in experiment [7] and in experiment [8] was “inactive” throughout. The Potency result in experiment [9], in experiment [10], in experiment [16], in experiment [17], in [18] and in experiment [19] was “inactive” each time. Moreover, the outcome in experiment [3] and in [4] was inactive.

Regarding `CC(=O)Nc1ccc(N)cc1`, the Potency result in experiment [1], in experiment [2], in [5], in [6], in [7] and in [8] was “inactive” each time. Besides, the Potency result in experiment [9], in experiment [10], in experiment [14], in experiment [15], in [16] and in experiment [11] was “inactive” throughout. In addition, the Potency entry in [12], in experiment [18], in experiment [13] and in experiment [19] was “inactive” in each case. For the same molecule, the result in experiment [3] and in experiment [4] was inactive.

As to `CC/C=C\CCCCO`, the Potency entry in [1], in experiment [2], in experiment [5], in [6], in experiment [7] and in [8] was “inactive” each time. In addition, the Potency entry in experiment [9], in experiment [10], in experiment [14], in experiment [15], in experiment [16] and in experiment [17] was “inactive” each time. The Potency result in experiment [11], in [12], in experiment [18], in [19] and in [20] was “inactive” each time. Further, the result in experiment [3] and in experiment [4] was inactive.

The values above are taken from PubChem BioAssay (Tox21).
